The panel holds about 83,000 compounds, 20% with a hit somewhere; the sample as a whole holds those more often.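 96-well plates, one dose, 48 hours. Percent growth reported; active if below 10.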
Legend:
Test in all cases: NCI-60 one-dose screen, 48 h (100 = growth as untreated, 0 = no growth, -100 = all killed)
[1] = test system: HCT-15 colon; settings: 10 µM
[2] = test system: HT29 colon; settings: 10 µM
[3] = test system: SNB-19 CNS; settings: 10 µM
[4] = test system: U251 CNS; settings: 10 µM
[5] = test system: SK-MEL-5 melanoma; settings: 10 µM
[6] = test system: UACC-62 melanoma; settings: 10 µM unless noted
[7] = test system: LOX IMVI melanoma; settings: 10 µM
[8] = test system: SK-MEL-28 melanoma; settings: 10 µM
[9] = test system: EKVX NSCLC; settings: 10 µM
[10] = test system: SN12C renal; settings: 10 µM
[11] = test system: UO-31 renal; settings: 10 µM
[12] = test system: TK-10 renal; settings: 10 µM unless noted
[13] = test system: ACHN renal; settings: 10 µM
[14] = test system: CAKI-1 renal; settings: 10 µM
[15] = test system: A498 renal; settings: 10 µM
[16] = test system: CCRF-CEM leukemia; settings: 10 µM
[17] = test system: MOLT-4 leukemia; settings: 10 µM
[18] = test system: SNB-75 CNS; settings: 10 µM
[19] = test system: PC-3 prostate; settings: 10 µM
[20] = test system: SK-MEL-2 melanoma; settings: 10 µM

Measured: growth

c1ncc2[nH]cnc2n1
inactive: [1] 87.2% | [2] 92.3% | [3] 102% | [4] 103% | [5] 97.1% | [6] 91.9% | [7] 103% | [8] 100% | [9] 126% | [10] 97.1% | [11] 83.5% | [12] 103% | [13] 95.1% | [14] 94.8% | [15] 79.1% | [16] 88.7% | [17] 80.8%

NC(=S)NN=C1CCCC1
inactive: [1] 77.9% | [18] 99.3% | [3] 105% | [4] 73.2% | [19] 89.9% | [5] 97.8% | [6] 103% | [7] 88.6% | [8] 101% | [20] 104% | [9] 65.4% | [10] 94.5% | [11] 63.2% | [12] 105% | [13] 107% | [14] 102% | [15] 85.6% | [16] 42.7% | [17] 66.1%

CN(C)c1ccc(C(c2ccc(O)cc2)c2ccc(N(C)C)cc2)cc1
inactive: [1] 70.8% | [18] 87.3% | [3] 97.2% | [4] 98.5% | [19] 88.7% | [5] 90.5% | [6] 79.8% | [7] 88% | [8] 101% | [20] 101% | [9] 91.3% | [10] 92% | [11] 81.2% | [12] 117% | [13] 103% | [14] 93.7% | [15] 85.8% | [16] 96.3% | [17] 86.4%

CC1Cc2ccccc2O1 (configuration not stated)
inactive: [1] 99.1% | [18] 105% | [3] 117% | [4] 111% | [19] 106% | [5] 108% | [6] 122% | [7] 97.4% | [8] 114% | [9] 122% | [10] 106% | [11] 90.6% | [12] 129% | [13] 101% | [14] 102% | [15] 115% | [16] 112% | [17] 105%

Nc1ccccc1C(=O)Nc1ccc(Cl)cc1Cl
inactive: [1] 101% | [18] 67.7% | [3] 96.1% | [4] 102% | [19] 78.8% | [5] 107% | [6] 88.7% | [7] 87.9% | [8] 100% | [20] 112% | [9] 99.5% | [10] 103% | [11] 52.4% | [12] 118% | [13] 94% | [14] 69.1% | [15] 107% | [16] 90.3% | [17] 77.7%

CCOc1ccc2[nH]c(=S)sc2c1
inactive: [1] 108% | [18] 92% | [3] 103% | [4] 106% | [19] 101% | [5] 101% | [6] 104% | [7] 98.6% | [8] 109% | [9] 96.2% | [10] 102% | [11] 88% | [12] 103% | [13] 111% | [14] 100% | [15] 94% | [16] 98.3% | [17] 86.7%

CC1(C)Nc2cccc3c(N=Nc4ccc(N=Nc5ccccc5)c5ccccc45)ccc(c23)N1
inactive: [1] 77.5% | [18] 73% | [3] 124% | [4] 110% | [19] 89.6% | [5] 92.9% | [6] 79.2% | [7] 77.6% | [8] 116% | [9] 78% | [10] 94.6% | [11] 54.2% | [13] 77.7% | [14] 88.1% | [15] 103% | [16] 107% | [17] 115%

From PubChem BioAssay (NCI)
